“And” between values parts separate entries of the source, which are not always exact repeats. Equal values may be shown once. Records with an inconclusive call do not appear. The source holds several records for some structures; these can differ, active in one and inactive in another. The source made the active and inactive calls. Unless noted, the call rests on the fitted dose curve; in most records, active means well fitted curve in the direction sought with a large enough effect in the repeat runs; inconclusive means weak or mixed curves; inactive means no such curve, though single readings can be large; an effect the other way counts as inactive or inconclusive.
How the values were obtained:
[1] = target: Estrogen receptor beta (Homo sapiens) (UniProt Q92731); test: qHTS assay to identify small molecule agonists of the estrogen receptor beta (ER-beta) signaling pathway (AID 1259377; active means well fitted activation curve with a large enough effect in the signal ratio in the repeat runs, not every such curve was filed as active; the % refers to the signal ratio)
Procedure, shortened: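 Screening used GripTite ER-beta-UAS-bla cells held in 2% charcoal-stripped FBS medium. After overnight (16 hr) compound incubation at 37C, beta-lactamase activity was detected with a FRET substrate by fluorescence.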

[2] = qHTS assay to identify small molecule agonists of the estrogen receptor beta (ER-beta) signaling pathway - cell viability counter screen (AID 1259380); further: nearly all actives have a fitted effect of over 30% in size; further: potency means the concentration at half of the fitted maximal effect
Procedure, shortened: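 Viability of ER-beta-UAS-bla HEK293T cells was determined by CellTiter-Glo luminescence following 16 hr treatment with test compounds at 37C.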

[3] = qHTS assay to identify small molecule antagonists of the estrogen receptor beta (ER-beta) signaling pathway - cell viability counter screen (AID 1259382); further: nearly all actives have a fitted effect of over 55% in size; further: potency means the concentration at half of the fitted maximal effect; on activity change, negative = cytotoxicity: series mostly up to about 92 µM
Procedure, shortened: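 Tox21 10K library tested in qHTS format on ER-beta-bla HEK293T cells stimulated with 1nM E2; 16 hr treatment at 37C. Same-well CellTiter-Glo luminescence served as the cell viability measure.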

[4] = target: Estrogen receptor (Homo sapiens) (UniProt P03372); test: qHTS assay to identify small molecule agonists of the estrogen receptor alpha (ER-alpha) signaling pathway in the presence of an antagonist (AID 1259383; calls by dose curve; further: top concentration of the series differs between compounds; nearly all actives have a fitted effect of over 15% in size)
Procedure, shortened: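 In VM7Luc4E2 cells, 4,000 per well, compounds at 15 concentrations were co-incubated 22hr at 37C with 10.0nM final ICI-182,780. Luminescence from the stably transfected 4×ERE-luciferase reporter was recorded 30min after ONE-Glo addition.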

[5] = qHTS assay to identify small molecule agonists or antagonists of the thyroid stimulating hormone receptor (TSHR) signaling pathway - wild type cell line counter screen (AID 1259384; calls by dose curve)
Procedure, shortened: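 Wild-type HEK293 cells were plated 18 h at 37 C/5% CO2, pin-dosed with compound plus Ro20-1724 medium, held 30 min at room temperature, then given cAMP-d2 and anti-cAMP-cryptate; fluorescence was read after 1 h. Fifteen concentrations, triplicate.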

[6] = qHTS assay to identify small molecule agonists of the estrogen receptor alpha (ER-alpha) signaling pathway in the presence of an antagonist - cell viability counter screen (AID 1259386);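 further: cells exposed to compounds for 22 h at 37 °C before the viability read; nearly all actives have a fitted effect of over 30% in size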; further: potency means the concentration at half of the fitted maximal effect; on activity change, negative = cytotoxicity: series mostly up to about 92 µM
Procedure, shortened: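 Fluorescent CellTiter-Fluor viability signal from VM7Luc4E2 cells, with the reagent added during the final hour of a 22hr compound exposure at 37C in the presence of 10.0nM ICI-182,780.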

[7] = target: Progesterone receptor (Homo sapiens) (UniProt P06401); test: qHTS assay to identify small molecule agonists of the progesterone receptor (PR) signaling pathway (AID 1346784; calls by dose curve; further: nearly all actives have a fitted effect of over 30% in size)
Procedure, shortened: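 Seed PR-UAS-bla HEK 293T cells (2% charcoal-stripped FBS), incubate 6 hr at 37C; add compounds in DMSO, 16 hr at 37C; add LiveBLAzer B/G substrate, 2 hr RT; read fluorescence intensity.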

[8] = target: Progesterone receptor (Homo sapiens) (UniProt P06401); test: qHTS assay to identify small molecule antagonists of the progesterone receptor (PR) signaling pathway (AID 1346795; active means well fitted inhibition curve with a large enough effect in the signal ratio in the repeat runs, not every such curve was filed as active; the % refers to the signal ratio; further: potency means the concentration at half of the fitted maximal effect)
Procedure, shortened: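 Screening used a GripTite HEK293T line with PR-responsive UAS-beta-lactamase. Cells were challenged with compound in the presence of 1 nM R5020 final for 16 hr at 37C; B/G FRET substrate, 2 hr room temperature, fluorescence.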

[9] = qHTS assay to identify small molecule antagonists of the TGF-beta/Smad signaling pathway - cell viability counter screen (AID 1346824); further: nearly all actives have a fitted effect of over 50% in size
Procedure, shortened: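 SBE-bla HEK 293T cells were plated overnight at 37 C, then given compounds in DMSO plus TGF-beta1 (added as 0.25 ng/mL solution) for 5 hr. After the bla read, CellTiter-Glo was added to the same wells and luminescence read after 30 min at room temperature.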

[10] = qHTS assay to identify small molecule agonists of the TGF-beta/Smad signaling pathway - cell viability counter screen (AID 1346829); further: nearly all actives have a fitted effect of over 45% in size; further: potency means the concentration at half of the fitted maximal effect; on activity change, negative = cytotoxicity: top concentration of the series differs between compounds
Procedure, shortened: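 Tox21 qHTS format: SBE-bla HEK 293T cells treated with DMSO-dissolved compounds for 5 hr; CellTiter-Glo luminescence after 30 min at room temperature.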

[11] = qHTS assay to identify small molecule agonists of the TGF-beta/Smad signaling pathway (AID 1346859; active means well fitted activation curve with a large enough effect in the signal ratio in the repeat runs, not every such curve was filed as active; the % refers to the signal ratio; further: series mostly up to about 77 µM)
Procedure, shortened: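 Beta-lactamase reporter activity downstream of Smad binding elements was measured in stably transfected HEK 293T cells; compounds were incubated for 5 hr, substrate for 2 hr at room temperature.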

[12] = Human pregnane X receptor (PXR) small molecule agonists, qHTS cell viability counter screen (AID 1346977); further: nearly all actives have a fitted effect of over 50% in size; further: potency means the concentration at half of the fitted maximal effect
Procedure, shortened: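 After a 5hr pre-incubation, PXR-Luc HepG2 cells received compounds plus positive control in DMSO and were kept 24hr at 37C. Cell viability was quantified by fluorescence from CellTiter-Fluor added for the final hour.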

[13] = qHTS assay to identify small molecule agonists of the androgen receptor (AR) signaling pathway in the presence of an antagonist - cell viability counter screen (AID 1259379); further: nearly all actives have a fitted effect of over 25% in size; further: potency means the concentration at half of the fitted maximal effect;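 on activity change, negative = cytotoxicity: MDA-kb2 human breast cancer cells carrying an MMTV luciferase reporter; series mostly up to about 92 µM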
Procedure, shortened: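 In MDA-kb2 cells (human breast carcinoma, MMTV-luciferase), compounds at 15 concentrations plus 3.0uM nilutamide; 16 hr, 37C, 0% CO2; CellTiter-Fluor fluorescence read for viability.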

[14] = target: Androgen receptor (Homo sapiens) (UniProt P10275); test: qHTS assay to identify small molecule agonists of the androgen receptor (AR) signaling pathway in the presence of an antagonist (AID 1259381; calls by dose curve; further: nearly all actives have a fitted effect of over 15% in size)
Procedure, shortened: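 Here, 15-concentration compound series were pin-transferred onto MDA-kb2 MMTV-luciferase cells already dosed with nilutamide (3.0uM final). After 16hr at 37C, ONE-Glo was added and luminescence read 30min later at room temperature.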

[15] = target: Thyrotropin receptor (Homo sapiens) (UniProt P16473); test: qHTS assay to identify small molecule antagonists of the thyroid stimulating hormone receptor (TSHR) signaling pathway (AID 1259385; calls by dose curve; further: nearly all actives have a fitted effect of over 20% in size; further: potency means the concentration at half of the fitted maximal effect)
Procedure, shortened: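 TSHR-HEK293 cells were plated and held 18 h at 37C/5% CO2, then given compound plus Ro20-1724 and stimulated with TSH at 1.5 ng/mL final. After 30 min at room temperature, cAMP was detected with cAMP-d2/anti-cAMP-cryptate (1 h) by fluorescence.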

[16] = target: Thyrotropin-releasing hormone receptor (Homo sapiens) (UniProt P34981); test: qHTS assay to identify small molecule antagonists of the thyrotropin-releasing hormone receptor (TRHR) signaling pathway (AID 1346877; active means well fitted inhibition curve with a large enough effect in the repeat runs, not every such curve was filed as active; further: series mostly up to about 51 µM)
Procedure, shortened: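 In this cell-based calcium flux format, HEK293 cells expressing TRHR received test compound for 5 min before the agonist TRH (1 nM final). Dye loading lasted 2 h at 37 °C.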

[17] = target: Thyrotropin-releasing hormone receptor (Homo sapiens) (UniProt P34981); test: qHTS assay to identify small molecule agonists of the thyrotropin-releasing hormone receptor (TRHR) signaling pathway (AID 1346891; calls by dose curve; further: series mostly up to about 58 µM)
Procedure, shortened: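 Overnight-plated (18 h, 37 °C, 5% CO2) TRHR-Hek293 cells; 2 h calcium dye at 37 °C; compound in DMSO; 3-min kinetic fluorescence read.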

[18] = target: Estrogen receptor beta (Homo sapiens) (UniProt Q92731); test: qHTS assay to identify small molecule antagonists of the estrogen receptor beta (ER-beta) signaling pathway (AID 1259378; active means well fitted inhibition curve with a large enough effect in the signal ratio in the repeat runs, not every such curve was filed as active; the % refers to the signal ratio; further: potency means the concentration at half of the fitted maximal effect)
Procedure, shortened: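 ER-beta-UAS-bla HEK293T (GripTite) cells in 2% charcoal-stripped FBS medium were preincubated 6 hr at 37C, dosed with compound, then stimulated with 1 nM E2 (final) for 16 hr; beta-lactamase reporter read by B/G FRET fluorescence after 2 hr substrate loading.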

[19] = qHTS assay to identify small molecule agonists of the progesterone receptor (PR) signaling pathway - cell viability counter screen (AID 1346799; calls by dose curve; further: nearly all actives have a fitted effect of over 45% in size; further: potency means the concentration at half of the fitted maximal effect)
Procedure, shortened: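 Using the same plates as the PR reporter screen, HEK293T PR-UAS-bla cells received compounds for 16 hr at 37C and were then lysed with CellTiter-Glo; luminescence was read 30 min later at room temperature.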

[20] = qHTS assay to identify small molecule antagonists of the progesterone receptor (PR) signaling pathway - cell viability counter screen (AID 1346798); further: nearly all actives have a fitted effect of over 50% in size; further: potency means the concentration at half of the fitted maximal effect; on activity change, negative = cytotoxicity: series mostly up to about 92 µM
Procedure, shortened: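 Measures cytotoxicity in parallel with the PR antagonist reporter read: HEK293T PR-UAS-bla cells get compound and R5020 for 16 hr, and remaining viable cells are quantified by CellTiter-Glo luminescence.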
On the % scale 0 is the no-effect control and ±100 the full control effect.

Sequence of Thyrotropin-releasing hormone receptor (Homo sapiens) (P34981 whole entry, looked up): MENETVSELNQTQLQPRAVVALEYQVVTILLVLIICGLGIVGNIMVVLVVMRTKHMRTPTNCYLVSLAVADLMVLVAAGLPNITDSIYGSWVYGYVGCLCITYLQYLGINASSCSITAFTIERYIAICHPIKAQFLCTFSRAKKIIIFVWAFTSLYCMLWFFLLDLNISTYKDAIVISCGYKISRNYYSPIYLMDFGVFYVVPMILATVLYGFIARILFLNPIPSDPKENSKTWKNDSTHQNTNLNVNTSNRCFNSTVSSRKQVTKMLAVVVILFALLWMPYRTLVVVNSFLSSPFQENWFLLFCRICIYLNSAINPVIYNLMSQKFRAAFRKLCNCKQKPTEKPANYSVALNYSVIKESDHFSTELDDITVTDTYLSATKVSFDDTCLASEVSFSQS
Sequence of Thyrotropin receptor (Homo sapiens) (P16473 whole entry, looked up): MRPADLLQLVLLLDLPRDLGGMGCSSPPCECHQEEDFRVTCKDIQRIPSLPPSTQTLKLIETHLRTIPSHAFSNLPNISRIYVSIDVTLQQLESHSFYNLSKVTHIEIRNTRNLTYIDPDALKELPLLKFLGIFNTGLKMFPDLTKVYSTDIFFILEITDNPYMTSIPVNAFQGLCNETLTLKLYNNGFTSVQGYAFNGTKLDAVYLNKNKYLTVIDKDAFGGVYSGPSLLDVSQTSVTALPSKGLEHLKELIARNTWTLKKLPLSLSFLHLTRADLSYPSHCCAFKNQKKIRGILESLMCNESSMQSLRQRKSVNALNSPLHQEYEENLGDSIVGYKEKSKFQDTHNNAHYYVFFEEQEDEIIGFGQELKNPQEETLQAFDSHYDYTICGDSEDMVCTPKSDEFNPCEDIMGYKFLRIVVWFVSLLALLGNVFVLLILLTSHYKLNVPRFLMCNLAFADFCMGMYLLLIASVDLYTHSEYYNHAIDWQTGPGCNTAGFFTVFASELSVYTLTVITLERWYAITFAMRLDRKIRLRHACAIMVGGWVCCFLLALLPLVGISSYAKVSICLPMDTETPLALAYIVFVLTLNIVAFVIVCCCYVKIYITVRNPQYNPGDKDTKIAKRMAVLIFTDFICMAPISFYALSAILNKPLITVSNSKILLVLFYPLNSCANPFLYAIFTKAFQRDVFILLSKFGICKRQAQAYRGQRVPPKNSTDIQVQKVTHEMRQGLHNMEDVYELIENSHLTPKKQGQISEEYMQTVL
Sequence of Estrogen receptor beta (Homo sapiens) (Q92731 whole entry, looked up): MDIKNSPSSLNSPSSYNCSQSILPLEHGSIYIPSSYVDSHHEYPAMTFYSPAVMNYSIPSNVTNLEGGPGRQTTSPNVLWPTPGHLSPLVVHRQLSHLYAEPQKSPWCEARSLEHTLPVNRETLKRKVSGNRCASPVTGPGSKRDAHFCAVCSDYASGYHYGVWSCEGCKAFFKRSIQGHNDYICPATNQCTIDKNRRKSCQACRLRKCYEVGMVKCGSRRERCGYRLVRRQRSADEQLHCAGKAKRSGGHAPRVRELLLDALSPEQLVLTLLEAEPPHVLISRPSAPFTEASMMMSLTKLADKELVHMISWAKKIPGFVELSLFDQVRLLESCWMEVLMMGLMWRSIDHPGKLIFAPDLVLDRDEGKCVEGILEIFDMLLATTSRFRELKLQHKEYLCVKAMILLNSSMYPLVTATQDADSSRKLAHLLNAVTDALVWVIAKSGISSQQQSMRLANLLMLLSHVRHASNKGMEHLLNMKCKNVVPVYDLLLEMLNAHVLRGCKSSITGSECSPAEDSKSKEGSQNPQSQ
Sequence of Progesterone receptor (Homo sapiens) (P06401 whole entry, looked up): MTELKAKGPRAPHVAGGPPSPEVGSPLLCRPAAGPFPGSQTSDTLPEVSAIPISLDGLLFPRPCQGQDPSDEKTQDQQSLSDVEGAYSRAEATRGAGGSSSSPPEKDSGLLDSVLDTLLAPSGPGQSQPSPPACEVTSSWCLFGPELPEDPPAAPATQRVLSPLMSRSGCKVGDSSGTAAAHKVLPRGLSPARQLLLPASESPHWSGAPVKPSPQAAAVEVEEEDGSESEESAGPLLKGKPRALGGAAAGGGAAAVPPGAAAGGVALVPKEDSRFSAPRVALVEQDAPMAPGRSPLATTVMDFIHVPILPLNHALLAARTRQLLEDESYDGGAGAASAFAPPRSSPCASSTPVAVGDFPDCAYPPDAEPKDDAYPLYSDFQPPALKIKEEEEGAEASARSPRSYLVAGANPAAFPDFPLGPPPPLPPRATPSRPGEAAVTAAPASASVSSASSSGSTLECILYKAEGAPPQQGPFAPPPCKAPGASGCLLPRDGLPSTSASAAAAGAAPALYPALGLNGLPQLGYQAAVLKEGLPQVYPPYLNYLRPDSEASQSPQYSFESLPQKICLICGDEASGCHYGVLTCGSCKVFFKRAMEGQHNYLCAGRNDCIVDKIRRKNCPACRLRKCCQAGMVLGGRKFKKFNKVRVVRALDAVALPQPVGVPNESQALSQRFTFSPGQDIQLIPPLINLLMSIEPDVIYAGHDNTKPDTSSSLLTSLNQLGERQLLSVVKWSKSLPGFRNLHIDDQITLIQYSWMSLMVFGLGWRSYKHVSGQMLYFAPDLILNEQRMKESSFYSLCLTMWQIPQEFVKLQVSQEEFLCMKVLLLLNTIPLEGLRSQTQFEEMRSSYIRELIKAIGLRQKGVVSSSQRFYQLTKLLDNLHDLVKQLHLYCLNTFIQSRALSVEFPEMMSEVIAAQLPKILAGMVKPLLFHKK
Sequence of Estrogen receptor (Homo sapiens) (P03372 whole entry, looked up): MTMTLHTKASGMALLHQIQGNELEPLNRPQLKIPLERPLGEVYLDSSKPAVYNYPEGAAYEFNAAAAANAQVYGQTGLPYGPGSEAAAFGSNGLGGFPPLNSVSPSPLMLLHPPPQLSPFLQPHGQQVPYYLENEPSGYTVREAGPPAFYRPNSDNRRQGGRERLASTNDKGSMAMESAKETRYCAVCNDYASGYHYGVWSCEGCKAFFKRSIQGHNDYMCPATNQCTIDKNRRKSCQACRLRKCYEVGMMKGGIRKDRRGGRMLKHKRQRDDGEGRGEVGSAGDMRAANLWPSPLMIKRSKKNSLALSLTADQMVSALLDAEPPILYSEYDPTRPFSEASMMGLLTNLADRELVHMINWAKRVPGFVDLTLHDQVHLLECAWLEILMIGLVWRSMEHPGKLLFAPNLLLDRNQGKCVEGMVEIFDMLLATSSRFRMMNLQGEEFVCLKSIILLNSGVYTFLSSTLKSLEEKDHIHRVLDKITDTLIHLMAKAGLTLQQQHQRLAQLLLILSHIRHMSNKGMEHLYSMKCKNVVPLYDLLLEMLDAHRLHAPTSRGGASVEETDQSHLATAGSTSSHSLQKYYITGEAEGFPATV
Sequence of Androgen receptor (Homo sapiens) (P10275 whole entry, looked up): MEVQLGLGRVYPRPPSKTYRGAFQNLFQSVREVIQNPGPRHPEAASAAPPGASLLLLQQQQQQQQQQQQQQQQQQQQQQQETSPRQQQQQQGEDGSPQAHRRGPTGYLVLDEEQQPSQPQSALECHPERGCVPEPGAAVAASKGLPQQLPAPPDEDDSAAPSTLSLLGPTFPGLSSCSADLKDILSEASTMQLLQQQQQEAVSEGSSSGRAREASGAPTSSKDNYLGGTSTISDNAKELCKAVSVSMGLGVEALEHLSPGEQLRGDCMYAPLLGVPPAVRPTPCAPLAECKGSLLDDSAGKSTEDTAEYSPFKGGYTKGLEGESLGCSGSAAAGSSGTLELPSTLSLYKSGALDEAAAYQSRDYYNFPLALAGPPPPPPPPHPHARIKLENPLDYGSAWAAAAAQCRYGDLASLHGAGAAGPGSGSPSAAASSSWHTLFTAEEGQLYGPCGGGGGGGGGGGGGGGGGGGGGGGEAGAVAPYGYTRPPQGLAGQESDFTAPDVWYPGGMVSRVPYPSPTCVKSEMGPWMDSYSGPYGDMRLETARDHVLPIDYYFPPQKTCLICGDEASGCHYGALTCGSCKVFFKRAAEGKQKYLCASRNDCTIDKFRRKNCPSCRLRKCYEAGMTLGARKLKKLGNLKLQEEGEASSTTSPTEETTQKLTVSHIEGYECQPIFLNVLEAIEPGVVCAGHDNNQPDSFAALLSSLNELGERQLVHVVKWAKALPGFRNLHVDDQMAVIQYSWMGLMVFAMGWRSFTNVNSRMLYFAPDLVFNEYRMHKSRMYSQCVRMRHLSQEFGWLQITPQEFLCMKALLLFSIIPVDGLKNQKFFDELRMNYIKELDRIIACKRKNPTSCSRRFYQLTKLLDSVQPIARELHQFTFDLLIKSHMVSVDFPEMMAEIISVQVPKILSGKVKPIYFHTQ

CC(=O)Oc1ccc(C2(c3ccc(OC(C)=O)cc3)C(=O)Nc3ccccc32)cc1
active: Potency [6] 0.668 µM
inactive: Potency [1] | Potency [2] | Potency [3] | Potency [4] | outcome [5] | outcome [7] | Potency [8] | Potency [9] | Potency [10] | Potency [11] | Potency [12]

CC1(C)COCN1
inactive: Potency [1] | Potency [13] | Potency [2] | Potency [14] | Potency [3] | outcome [5] | Potency [15] | Potency [6] | outcome [7] | Potency [8] | Potency [9] | Potency [10] | Potency [11] | Potency [16] | Potency [17]

CC(C(O)c1ccccc1)N(C)CCOC(c1ccccc1)c1ccccc1 (configuration not stated)
active: Potency [13] 29.8 µM | Potency [2] 29.8 µM | Potency [3] 18.8 µM | Potency [8] 23.7 µM | Potency [12] 29.8 µM
inactive: Potency [1] | Potency [4] | outcome [5] | outcome [7] | Potency [10] | Potency [16] | Potency [17]

Cc1oc(-c2ccccc2)nc1CCOc1ccc(C[C@H](Nc2ccccc2C(=O)c2ccccc2)C(=O)O)cc1
active: Potency [18] 27.3 µM | Potency [13] 54.5 µM | Potency [2] 27.3 µM | Potency [3] 24.3 µM | Potency [6] 48.6 µM | Potency [19] 27.3 µM | Potency [12] 54.5 µM
inactive: Potency [14] | Potency [4] | outcome [5] | Potency [15] | Potency [10] | Potency [17]

NC1(c2ccc(-c3nc4ccn5c(=O)[nH]nc5c4cc3-c3ccccc3)cc2)CCC1
active: Potency [2] 1.19 µM | Potency [3] 2.11 µM | Potency [15] 29.8 µM | Potency [12] 26.6 µM
inactive: Potency [1] | Potency [4] | outcome [5] | outcome [7] | Potency [8] | Potency [9] | Potency [10] | Potency [16] | Potency [17]

CCCCCCCCCCCCOC(=O)c1cc(O)c(O)c(O)c1
61.4 µM (active) and inactive: Potency [10]
68.3 µM (active) and inactive: Potency [15]
active: Potency [13] 68.3 µM and 61.1 µM | Potency [2] 34.2 µM and 68.6 µM | Potency [3] 68.3 µM and 68.6 µM | Potency [6] 60.9 µM | Potency [20] 54.2 µM | Potency [19] 60.9 µM | Potency [12] 60.9 µM and 61.1 µM
inactive: Potency [1] | outcome [5] | Potency [11]

c1cc2c3c(c1)ccc1cccc(c13)C2
inactive: Potency [1] | Potency [13] | Potency [3] | outcome [5] | Potency [6] | outcome [7] | Potency [8] | Potency [20] | Potency [19] | Potency [9] | Potency [10] | Potency [11] | Potency [16] | Potency [17] | Potency [12]

O=C1c2c(O)ccc(O)c2C(=O)c2c(NCCNCCO)ccc(NCCNCCO)c21
inactive: Potency [1] | Potency [2] | Potency [3] | Potency [9] | Potency [16] | Potency [17]
active: Potency [13] 11.9 µM | Potency [6] 26.6 µM | Potency [8] 3.35 µM | Potency [12] 4.22 µM

Cc1ccc(O)cn1
inactive: Potency [18] | Potency [13] | Potency [2] | Potency [3] | Potency [4] | outcome [5] | Potency [15] | Potency [6] | Potency [20] | Potency [9] | Potency [10] | Potency [11] | Potency [16] | Potency [17] | Potency [12]

C/C=C/CO
inactive: Potency [18] | Potency [13] | Potency [2] | Potency [3] | Potency [4] | outcome [5] | Potency [15] | Potency [6] | outcome [7] | Potency [8] | Potency [19] | Potency [9] | Potency [10] | Potency [11] | Potency [16] | Potency [17] | Potency [12]

Oc1ccc(-c2ccccc2)c(Cl)c1
inactive: Potency [13] | Potency [3] | Potency [4] | outcome [5] | Potency [15] | outcome [7] | Potency [20] | Potency [19] | Potency [9] | Potency [10] | Potency [11] | Potency [16] | Potency [17] | Potency [12]
active: Potency [18] 21.7 µM | Potency [2] 27.3 µM

OCCN1CN(CCO)CN(CCO)C1
inactive: Potency [13] | Potency [2] | Potency [14] | Potency [3] | Potency [4] | outcome [5] | Potency [15] | Potency [6] | Potency [8] | Potency [20] | Potency [19] | Potency [9] | Potency [10] | Potency [11] | Potency [16] | Potency [17] | Potency [12]

CCC(C)c1ccccc1 (configuration not stated)
inactive: Potency [13] | Potency [2] | Potency [14] | Potency [3] | Potency [4] | outcome [5] | Potency [15] | outcome [7] | Potency [8] | Potency [20] | Potency [19] | Potency [9] | Potency [10] | Potency [11] | Potency [16] | Potency [17]

COc1cc(C(C)C)c2c(c1)S(=O)(=O)N(COc1cc(=O)n3cccc(OCCN4CCCCC4)c3n1)C2=O
inactive: activity change, negative = cytotoxicity [13] 0.166% [at 19 µM] | activity change, negative = cytotoxicity [2] -6.94% [at 19 µM] | activation [14] -1.84% [at 19 µM] | activity change, negative = cytotoxicity [3] -17.6% [at 19 µM] | activation [4] -2.57% [at 19 µM] | cAMP activity change [5] 5.85% [at 18.9 µM] | activity change, negative = inhibition [15] -0.822% [at 19 µM] | activity change, negative = cytotoxicity [6] 4.42% [at 19 µM] | activity change, negative = cytotoxicity [19] 20.1% [at 19 µM] | viability change, negative = cytotoxic [9] 14.4% [at 15.8 µM] | activity change, negative = cytotoxicity [10] 15.8% [at 15.8 µM] | activation [11] -2.24% [at 15.8 µM] | activity, negative = inhibition [16] 0.273% [at 10.5 µM] | activation [17] -1.34% [at 11.8 µM]

Source: PubChem BioAssay (Tox21)
